# Experimental data: PubChem BioAssay AID1259343 (VanderVen Lab, College of Veterinary Medicine, Cornell …, 2017)
# Among all 6,200 compounds or so, about 2,900 (47%) were called active. So high a share suggests a set chosen from earlier hits. This is one part of the list. A number with no mark means an inactive call. No stated cut-off is given here; in the data, active means inhibition above about 50%; inactive means the rest.
# Assay: Mycobacterium tuberculosis growth inhibition, primary screen (AID 1259343)
# Conditions: inhibition: at 10 µM, stronger effect = higher value; outcome: 10 uM
row,SMILES,inhibition
1,CNC(=O)c1ccc(CN(C)c2ccc(C(F)(F)F)cn2)cc1,56.7% (active)
2,O=C(c1cc(COc2ccc3c(c2)CCCC3)on1)N1CCN(C2CCCC2)C(=O)C1,69.3% (active)
3,O=C(Nc1cccc(-c2cccc(Cl)c2)c1)C1CCN(C(=O)c2cccnc2)CC1,inactive
4,CC(C)CCNC(=O)c1ncc(Cl)c(Cl)c1Cl,81.3% (active)
5,COc1ccccc1N1C(=O)C(Cl)=C(Nc2ccc(S(N)(=O)=O)cc2)C1=O,-0.54%
6,CC1CN=C(Nc2ccc(C(C)C)cc2)S1 (centres undefined),6.24%
7,CCOC(=O)C1(Cc2cccc(OC)c2)CCN(CC#Cc2ccccc2)CC1,28.5%
8,N#Cc1cccc(NC(=O)C2C3CC4CC(C3)CC2C4)c1 (centres undefined),28.5%
9,O=c1cc(CSc2nnc(-c3ccc(Cl)s3)o2)occ1O,80.1% (active)
10,CCc1ccc(-c2nc(C)c(C(=O)Nc3ccc(OC)nc3)s2)cc1,42.7%
11,CCOc1ccccc1OCCOc1ccccc1F,88.9% (active)
12,Cc1cc2oc(NC(=O)c3ccc(=O)n(C)c3)nc2c(C)c1Cl,-2.23%
13,CC(C)(C)c1cc2nc(C(=O)O)cc(-c3ccccc3F)n2n1,62.4% (active)
14,CCCCC(CC)CN=C(N)NC(N)=NCCCCCCN=C(N)NC(N)=NCC(CC)CCCC (centres undefined),94.5% (active)
15,CC(=O)Nc1ccc(CC(=O)OCc2ccc(F)cc2)cc1,37.7%
16,CCCc1cc(=O)[nH]c(-n2nc(C)cc2NC(=O)C(C)(C)CCl)n1,102% (active)
17,O=C1CCCN1CCC1CCN(Cc2nc(-c3ccc(Cl)cc3)no2)CC1,74% (active)
18,CCc1cccc2c3c([nH]c12)C(CC)(CC(=O)O)OCC3 (centres undefined),56.6% (active)
19,CCOc1ccc(Cl)cc1CNc1nnnn1C,-8.06%
20,COCCN(CC(=O)N(Cc1ccc(F)cc1)Cc1ccco1)C(=O)N(C)C,22.5%
21,N#CC(C(=S)Nc1ccccc1)=C1NN=C2CCCCCN21,41.7%
22,O=P(NCc1ccccc1)(Oc1ccccc1)Oc1ccccc1,81.5% (active)
23,COc1ccc(-n2ccnc(SCc3ccc(F)cc3)c2=O)cc1,76.6% (active)

row,SMILES,inhibition
1,Clc1ccc(C=Nc2ccc3c(c2)OCO3)cc1,82.9% (active)
2,CC1CCc2c(sc3nc(CN(Cc4ccccc4)CC(O)COCc4ccccc4)[nH]c(=O)c23)C1 (centres undefined),17.2%
3,O=S(=O)(c1ccc(Cl)s1)N1CCN(c2ccnc3cc(Cl)ccc23)CC1,9.81%
4,Cc1cc(=O)[nH]c(-n2nc(C3CC3)cc2NC(=O)c2cc(Cl)ccc2Cl)n1,-15.9%
5,O=c1oc2ccccc2c(O)c1C(c1ccccc1O)c1c(O)c2ccccc2oc1=O,90.2% (active)
6,CCc1cc(=O)[nH]c(-n2nc(C)cc2NC(=O)C2CC2)n1,101% (active)
7,N#Cc1c(N=CN2CCCCCC2)sc2c1CCCC2,99% (active)
8,Cc1cc(C(O)c2ncc(-c3ccc(Cl)cc3)[nH]2)ccc1F (centres undefined),84.8% (active)
9,O=C(Nc1ccc(Oc2ccccc2)nc1)C1CCN(C(=O)c2ccco2)CC1,90.5% (active)
10,O=C1Nc2ncccc2Oc2cc(F)cc(O)c21,81.3% (active)
11,CCCCCCSc1s[nH]c(=O)c1C#N,inactive
12,CC(C)(Oc1ccc(Cl)cc1)C(=O)NCc1ccoc1,24.1%
13,CC(C)Oc1ccc(-c2cc(C(=O)NN=Cc3cccs3)[nH]n2)cc1,68.8% (active)
14,CSc1ccccc1OCc1cc(C(=O)N(C)Cc2ccc(F)cc2)no1,15.7%
15,Cc1cc(=O)[nH]c(-n2nc(C)cc2NC(=O)/C=C/c2ccc3c(c2)OCO3)n1,101% (active)
16,Cc1c(C#N)c2nc3ccccc3n2c(=O)/c1=C/Nc1ccc(F)cc1,-33.8%
17,Cc1c(O)cccc1C(=O)NC1CC(=O)N(CC2CCCCC2)C1 (centres undefined),-18.6%
18,c1ccc(-c2nc(Nc3ccc4c(c3)OCCO4)c3ccccc3n2)cc1,-17%
19,Fc1ccc2c(c1)C(=NNc1nc3ccccc3s1)CCS2,-16.9%
20,Cc1cc(C)cc(NC(=O)CSc2ccc(-c3ccncc3)nn2)c1,84.3% (active)
21,CSc1nsc(SC)c1NC(=O)OC1CCCCC1,11.5%
22,COc1ccc(NC(=O)CNc2cc3c(cc2Cl)OCCCO3)cc1Cl,92.9% (active)
23,O=C(O)c1ccc(CN2CCc3cc(-n4cccn4)cnc32)cc1,26.6%

row,SMILES,inhibition
1,Cn1nc(C(C)(C)C)cc1NC(=O)c1ccc(C(F)(F)F)cc1,21.5%
2,C=C(C)CN=c1scc(-c2ccco2)n1N=Cc1ccc(O)cc1O,89.4% (active)
3,c1ccc2c(c1)oc1c(NC3CCCCC3)ncnc12,-31.2%
4,Cc1nc2cc(NC(=O)C3(C)CCc4c(C)c(O)c(C)c(C)c4O3)ccc2s1 (centres undefined),68.5% (active)
5,COc1ccc(NC(=O)c2sc(=O)n(Cc3ccc(C)cc3)c2C)cc1,79.5% (active)
6,CS(=O)(=O)Nc1cc(Cl)ccc1Sc1ccc(F)cc1,76.2% (active)
7,CCCc1nc(N2CCNCC2)c2c(C)nn(-c3ccc(F)cc3)c2n1,42%
8,CN(C1CCCCC1)S(=O)(=O)N1CCc2ccccc21,98.1% (active)
9,Cc1cc(N)n(-c2nc3c(cnn3-c3ccc(C)c(C)c3)c(=O)[nH]2)n1,33.8%
10,CCOC(=O)C(=O)N1CCC(c2nc(-c3ccc(F)c(F)c3)no2)CC1,75.8% (active)
11,Fc1ccccc1OCC1CCCN(Cc2nc(-c3cccs3)no2)C1 (centres undefined),47%
12,CCCn1nnnc1NCc1cccn1C,1.45%
13,OC(COc1ccc(Cl)cc1)CSc1ccc(Br)cc1 (centres undefined),-20.4%
14,CCc1cc(=O)[nH]c(-n2nc(C)cc2NC(=O)c2cc(OC)c(OC)c(OC)c2)n1,-22.3%
15,CCOc1cc(S(=O)(=O)N2CCCCC2CC)ccc1Br (centres undefined),-6.56%
16,CN1CCN(CC(O)COc2ccc(C34CC5CC(CC(C5)C3)C4)cc2)CC1 (centres undefined),101% (active)
17,O=[N+]([O-])c1ccc(Sc2nnc(-c3ccco3)o2)c([N+](=O)[O-])c1,57.5% (active)
18,O=C(O)c1ccccc1CSc1ccc(N2CCCCC2)cc1,34.9%
19,Cc1ccc(C(C)NC(=O)CN(C(=O)Cn2cnc(C)c2C)C(C)c2ccc(C)c(C)c2)cc1C (centres undefined),37.8%
20,Fc1ccc(-c2c[nH]c(=S)[nH]2)cc1,90.2% (active)
21,CCc1ccc(NC(=O)COC(=O)c2cc(C(C)=O)n3ccccc23)cc1,65% (active)
22,O=C(NCC1CCN(c2ccccc2)C1)N1CCCC1C1CCCC1 (centres undefined),67.7% (active)
23,CC(C)c1ccc(NC(=O)C2CCS(=O)(=O)C2)cc1 (centres undefined),75.6% (active)
